Test results reported in ChEMBL document CHEMBL1961873, “Compounds: GSK PKIS; Assays: Nanosyn kinase panel” (2012).

Assays:
[1] = biological target: Tyrosine-protein kinase Fyn (Homo sapiens) (UniProt P06241); conditions: at 1 µM
[2] = biological target: Tyrosine-protein kinase HCK (Homo sapiens) (UniProt P08631); conditions: at 0.1 µM
[3] = biological target: Tyrosine-protein kinase HCK (Homo sapiens) (UniProt P08631); conditions: at 1 µM
[4] = biological target: Insulin-like growth factor 1 receptor (Homo sapiens) (UniProt P08069); conditions: at 0.1 µM
[5] = biological target: Insulin-like growth factor 1 receptor (Homo sapiens) (UniProt P08069); conditions: at 1 µM
[6] = biological target: Insulin receptor (Homo sapiens) (UniProt P06213); conditions: at 0.1 µM
[7] = biological target: Insulin receptor (Homo sapiens) (UniProt P06213); conditions: at 1 µM
[8] = biological target: Insulin receptor-related protein (Homo sapiens) (UniProt P14616); conditions: at 0.1 µM
[9] = biological target: Insulin receptor-related protein (Homo sapiens) (UniProt P14616); conditions: at 1 µM
[10] = biological target: T1, Tyrosine-protein kinase ITK/TSK (Homo sapiens) (UniProt Q08881); conditions: at 0.1 µM
T1 sequence (whole entry): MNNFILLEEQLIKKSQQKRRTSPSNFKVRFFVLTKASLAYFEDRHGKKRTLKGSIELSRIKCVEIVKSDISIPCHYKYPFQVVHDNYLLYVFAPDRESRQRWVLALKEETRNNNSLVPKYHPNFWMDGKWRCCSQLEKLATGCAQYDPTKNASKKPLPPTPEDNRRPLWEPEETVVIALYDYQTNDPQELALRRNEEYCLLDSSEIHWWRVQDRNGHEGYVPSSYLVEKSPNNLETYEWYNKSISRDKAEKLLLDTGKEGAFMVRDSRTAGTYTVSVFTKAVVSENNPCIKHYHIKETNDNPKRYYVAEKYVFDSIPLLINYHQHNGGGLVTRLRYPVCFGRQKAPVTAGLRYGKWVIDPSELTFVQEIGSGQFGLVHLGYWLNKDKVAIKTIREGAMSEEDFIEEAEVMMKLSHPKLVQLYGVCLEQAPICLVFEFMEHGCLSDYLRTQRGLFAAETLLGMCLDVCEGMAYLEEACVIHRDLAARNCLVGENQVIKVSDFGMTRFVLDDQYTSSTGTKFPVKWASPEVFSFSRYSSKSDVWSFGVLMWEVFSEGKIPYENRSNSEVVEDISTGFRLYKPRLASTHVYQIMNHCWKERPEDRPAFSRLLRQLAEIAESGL

[11] = biological target: T1, Tyrosine-protein kinase ITK/TSK (Homo sapiens); conditions: at 1 µM
[12] = biological target: Tyrosine-protein kinase JAK1 (Homo sapiens) (UniProt P23458); conditions: at 0.1 µM
[13] = biological target: Tyrosine-protein kinase JAK1 (Homo sapiens) (UniProt P23458); conditions: at 1 µM
[14] = biological target: Tyrosine-protein kinase JAK2 (Homo sapiens) (UniProt O60674); conditions: at 0.1 µM
[15] = biological target: Tyrosine-protein kinase JAK2 (Homo sapiens) (UniProt O60674); conditions: at 1 µM
[16] = biological target: T2, Tyrosine-protein kinase JAK3 (Homo sapiens) (UniProt P52333); conditions: at 0.1 µM
T2 sequence (whole entry): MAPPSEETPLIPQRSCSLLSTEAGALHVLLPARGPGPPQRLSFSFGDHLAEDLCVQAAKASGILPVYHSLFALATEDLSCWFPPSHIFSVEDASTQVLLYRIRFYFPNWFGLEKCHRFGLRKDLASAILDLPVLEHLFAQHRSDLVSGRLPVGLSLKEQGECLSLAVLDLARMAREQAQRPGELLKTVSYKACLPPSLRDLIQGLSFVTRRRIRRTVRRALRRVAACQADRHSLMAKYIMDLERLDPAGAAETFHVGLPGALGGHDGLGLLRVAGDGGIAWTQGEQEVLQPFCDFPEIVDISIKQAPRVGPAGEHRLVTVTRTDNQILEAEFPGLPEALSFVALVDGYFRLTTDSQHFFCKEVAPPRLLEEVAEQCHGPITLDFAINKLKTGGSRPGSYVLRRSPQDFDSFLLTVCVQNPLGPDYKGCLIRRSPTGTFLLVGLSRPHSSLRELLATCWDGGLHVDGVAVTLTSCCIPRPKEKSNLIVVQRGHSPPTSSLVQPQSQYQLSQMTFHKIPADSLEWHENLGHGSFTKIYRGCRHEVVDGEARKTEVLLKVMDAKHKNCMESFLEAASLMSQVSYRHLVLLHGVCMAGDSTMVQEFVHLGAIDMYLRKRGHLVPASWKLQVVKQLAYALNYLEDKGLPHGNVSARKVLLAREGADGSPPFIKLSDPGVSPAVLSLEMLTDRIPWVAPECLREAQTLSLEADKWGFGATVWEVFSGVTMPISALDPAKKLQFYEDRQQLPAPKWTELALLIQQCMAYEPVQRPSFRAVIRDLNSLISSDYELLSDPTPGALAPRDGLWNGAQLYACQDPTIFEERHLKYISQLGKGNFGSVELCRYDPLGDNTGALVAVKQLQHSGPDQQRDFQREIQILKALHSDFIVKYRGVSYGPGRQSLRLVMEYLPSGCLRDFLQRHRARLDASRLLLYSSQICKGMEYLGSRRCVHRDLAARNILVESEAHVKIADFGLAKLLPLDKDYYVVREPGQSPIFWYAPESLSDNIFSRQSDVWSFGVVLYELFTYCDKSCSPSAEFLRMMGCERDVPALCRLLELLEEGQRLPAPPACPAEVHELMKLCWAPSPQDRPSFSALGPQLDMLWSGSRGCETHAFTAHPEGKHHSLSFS

[17] = biological target: T2, Tyrosine-protein kinase JAK3 (Homo sapiens); conditions: at 1 µM
[18] = biological target: Vascular endothelial growth factor receptor 2 (Homo sapiens) (UniProt P35968); conditions: at 0.1 µM
[19] = biological target: Vascular endothelial growth factor receptor 2 (Homo sapiens) (UniProt P35968); conditions: at 1 µM
[20] = biological target: Mast/stem cell growth factor receptor Kit (Homo sapiens) (UniProt P10721); conditions: at 0.1 µM;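 note: values are mean inhibition of KIT, from the GSK PKIS dataset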
Mast/stem cell growth factor receptor Kit (Homo sapiens), sequence (P10721 whole entry): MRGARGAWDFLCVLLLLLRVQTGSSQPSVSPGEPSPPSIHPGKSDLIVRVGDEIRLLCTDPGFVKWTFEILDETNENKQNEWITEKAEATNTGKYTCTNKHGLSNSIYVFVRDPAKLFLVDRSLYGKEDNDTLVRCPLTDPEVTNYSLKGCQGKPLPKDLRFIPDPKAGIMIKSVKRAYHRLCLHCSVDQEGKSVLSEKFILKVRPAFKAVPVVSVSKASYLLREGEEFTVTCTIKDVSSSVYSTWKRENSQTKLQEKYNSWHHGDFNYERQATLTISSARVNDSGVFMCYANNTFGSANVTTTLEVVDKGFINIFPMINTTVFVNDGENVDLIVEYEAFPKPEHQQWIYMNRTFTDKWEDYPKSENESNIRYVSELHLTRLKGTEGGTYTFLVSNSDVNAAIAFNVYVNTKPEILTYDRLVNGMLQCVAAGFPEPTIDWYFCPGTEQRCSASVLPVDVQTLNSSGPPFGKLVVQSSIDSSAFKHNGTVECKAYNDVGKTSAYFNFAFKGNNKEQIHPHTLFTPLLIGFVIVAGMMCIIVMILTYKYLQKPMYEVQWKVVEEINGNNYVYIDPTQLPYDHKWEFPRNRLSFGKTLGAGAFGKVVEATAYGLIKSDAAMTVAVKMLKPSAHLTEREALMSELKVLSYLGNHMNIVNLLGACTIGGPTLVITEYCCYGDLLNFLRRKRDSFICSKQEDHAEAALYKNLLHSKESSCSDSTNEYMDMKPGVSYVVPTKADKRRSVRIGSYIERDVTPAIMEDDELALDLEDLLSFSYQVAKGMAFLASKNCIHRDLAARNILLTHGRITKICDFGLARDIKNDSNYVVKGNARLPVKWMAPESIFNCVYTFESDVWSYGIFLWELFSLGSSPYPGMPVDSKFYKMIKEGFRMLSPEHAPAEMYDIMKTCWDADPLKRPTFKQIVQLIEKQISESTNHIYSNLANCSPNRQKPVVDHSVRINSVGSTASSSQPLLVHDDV

Tyrosine-protein kinase Fyn (Homo sapiens), sequence (P06241 2-537 limits assumed): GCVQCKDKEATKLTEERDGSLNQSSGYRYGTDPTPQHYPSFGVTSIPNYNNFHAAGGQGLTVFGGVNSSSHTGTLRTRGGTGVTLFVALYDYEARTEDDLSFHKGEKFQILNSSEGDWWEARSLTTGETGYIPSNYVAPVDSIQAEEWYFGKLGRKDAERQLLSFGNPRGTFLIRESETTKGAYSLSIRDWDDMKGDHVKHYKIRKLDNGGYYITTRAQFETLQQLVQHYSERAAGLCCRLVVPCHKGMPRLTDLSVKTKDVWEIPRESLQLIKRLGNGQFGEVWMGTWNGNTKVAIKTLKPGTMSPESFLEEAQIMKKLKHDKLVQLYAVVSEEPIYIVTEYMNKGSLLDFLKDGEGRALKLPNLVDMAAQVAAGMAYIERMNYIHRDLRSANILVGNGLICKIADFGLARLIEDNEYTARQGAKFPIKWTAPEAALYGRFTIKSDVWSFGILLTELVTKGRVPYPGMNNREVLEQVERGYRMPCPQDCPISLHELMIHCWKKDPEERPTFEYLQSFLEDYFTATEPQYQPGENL
Vascular endothelial growth factor receptor 2 (Homo sapiens), sequence (P35968 whole entry): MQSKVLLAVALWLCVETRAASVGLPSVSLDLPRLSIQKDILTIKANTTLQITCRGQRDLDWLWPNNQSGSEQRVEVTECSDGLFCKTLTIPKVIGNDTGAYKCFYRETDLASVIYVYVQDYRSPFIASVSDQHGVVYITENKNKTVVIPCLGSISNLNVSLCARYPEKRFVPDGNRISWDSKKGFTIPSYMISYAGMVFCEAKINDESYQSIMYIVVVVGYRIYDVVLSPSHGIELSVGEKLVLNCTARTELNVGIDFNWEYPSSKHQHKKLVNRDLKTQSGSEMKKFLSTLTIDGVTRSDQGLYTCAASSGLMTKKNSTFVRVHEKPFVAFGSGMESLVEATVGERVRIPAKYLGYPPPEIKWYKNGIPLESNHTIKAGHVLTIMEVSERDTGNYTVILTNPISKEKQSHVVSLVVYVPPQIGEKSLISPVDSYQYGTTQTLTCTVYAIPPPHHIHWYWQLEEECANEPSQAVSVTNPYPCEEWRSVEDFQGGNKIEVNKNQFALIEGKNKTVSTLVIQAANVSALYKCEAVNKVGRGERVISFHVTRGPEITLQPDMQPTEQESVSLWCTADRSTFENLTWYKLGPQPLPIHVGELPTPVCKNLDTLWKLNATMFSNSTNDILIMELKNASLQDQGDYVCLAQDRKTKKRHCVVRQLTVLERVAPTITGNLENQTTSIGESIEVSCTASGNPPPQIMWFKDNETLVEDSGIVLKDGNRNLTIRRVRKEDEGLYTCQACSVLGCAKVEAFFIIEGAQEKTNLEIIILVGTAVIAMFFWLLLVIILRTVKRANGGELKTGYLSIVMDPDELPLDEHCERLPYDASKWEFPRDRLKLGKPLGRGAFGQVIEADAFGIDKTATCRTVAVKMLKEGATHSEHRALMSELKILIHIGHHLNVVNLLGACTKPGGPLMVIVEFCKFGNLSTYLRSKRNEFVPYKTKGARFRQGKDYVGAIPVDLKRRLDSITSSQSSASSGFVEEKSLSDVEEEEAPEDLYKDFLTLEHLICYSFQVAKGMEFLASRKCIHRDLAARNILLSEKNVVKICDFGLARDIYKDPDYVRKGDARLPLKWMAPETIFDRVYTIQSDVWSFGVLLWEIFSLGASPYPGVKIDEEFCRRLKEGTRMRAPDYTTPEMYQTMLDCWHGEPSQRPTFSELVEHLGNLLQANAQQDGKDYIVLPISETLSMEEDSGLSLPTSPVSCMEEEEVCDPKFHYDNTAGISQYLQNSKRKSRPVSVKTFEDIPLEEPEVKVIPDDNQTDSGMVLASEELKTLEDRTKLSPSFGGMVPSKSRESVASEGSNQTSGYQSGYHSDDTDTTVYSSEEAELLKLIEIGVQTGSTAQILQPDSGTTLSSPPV
Tyrosine-protein kinase JAK1 (Homo sapiens), sequence (P23458 whole entry): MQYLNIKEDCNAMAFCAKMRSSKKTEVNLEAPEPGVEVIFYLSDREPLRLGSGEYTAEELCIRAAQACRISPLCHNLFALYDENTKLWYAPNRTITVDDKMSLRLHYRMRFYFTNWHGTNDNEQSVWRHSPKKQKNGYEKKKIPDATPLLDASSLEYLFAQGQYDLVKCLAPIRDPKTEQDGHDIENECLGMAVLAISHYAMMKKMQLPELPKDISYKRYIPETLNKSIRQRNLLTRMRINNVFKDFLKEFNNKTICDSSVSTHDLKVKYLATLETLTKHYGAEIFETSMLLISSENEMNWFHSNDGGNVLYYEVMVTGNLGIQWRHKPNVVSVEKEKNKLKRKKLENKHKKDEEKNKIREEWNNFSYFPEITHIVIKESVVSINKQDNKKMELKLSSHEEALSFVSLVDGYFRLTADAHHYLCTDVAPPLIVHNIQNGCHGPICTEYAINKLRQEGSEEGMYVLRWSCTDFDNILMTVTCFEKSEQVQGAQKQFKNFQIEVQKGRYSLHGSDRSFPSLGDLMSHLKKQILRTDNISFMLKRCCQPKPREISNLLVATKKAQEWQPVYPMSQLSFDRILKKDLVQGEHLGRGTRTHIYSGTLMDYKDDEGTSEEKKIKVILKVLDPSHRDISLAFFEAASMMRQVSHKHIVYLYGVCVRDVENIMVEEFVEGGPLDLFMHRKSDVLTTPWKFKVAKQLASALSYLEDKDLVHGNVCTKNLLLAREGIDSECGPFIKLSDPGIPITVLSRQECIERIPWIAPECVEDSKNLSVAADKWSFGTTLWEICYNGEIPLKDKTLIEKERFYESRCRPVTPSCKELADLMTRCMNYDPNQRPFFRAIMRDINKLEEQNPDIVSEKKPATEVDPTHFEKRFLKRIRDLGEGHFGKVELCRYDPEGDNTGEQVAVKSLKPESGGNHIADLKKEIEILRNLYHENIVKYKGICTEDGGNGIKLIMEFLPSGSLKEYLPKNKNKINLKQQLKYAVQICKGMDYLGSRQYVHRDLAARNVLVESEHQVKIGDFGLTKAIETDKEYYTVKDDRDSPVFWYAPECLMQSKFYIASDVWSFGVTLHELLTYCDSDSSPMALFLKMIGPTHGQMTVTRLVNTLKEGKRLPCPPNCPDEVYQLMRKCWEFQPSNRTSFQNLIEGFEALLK
Tyrosine-protein kinase HCK (Homo sapiens), sequence (P08631 2-526 limits assumed): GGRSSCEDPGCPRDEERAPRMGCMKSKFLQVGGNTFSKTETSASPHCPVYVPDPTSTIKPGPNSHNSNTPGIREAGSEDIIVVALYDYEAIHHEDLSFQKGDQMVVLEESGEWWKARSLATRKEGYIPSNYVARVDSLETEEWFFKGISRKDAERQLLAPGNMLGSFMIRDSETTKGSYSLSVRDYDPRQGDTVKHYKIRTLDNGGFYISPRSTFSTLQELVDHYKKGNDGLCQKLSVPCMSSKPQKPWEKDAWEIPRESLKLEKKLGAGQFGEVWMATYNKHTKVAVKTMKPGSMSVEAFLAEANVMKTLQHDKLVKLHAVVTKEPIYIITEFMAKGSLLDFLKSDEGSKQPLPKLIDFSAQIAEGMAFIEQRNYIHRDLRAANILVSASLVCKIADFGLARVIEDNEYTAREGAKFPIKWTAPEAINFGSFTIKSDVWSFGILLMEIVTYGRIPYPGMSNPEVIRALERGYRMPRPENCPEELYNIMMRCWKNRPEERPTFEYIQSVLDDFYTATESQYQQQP

Row | SMILES | inhibition [1] [%] | inhibition [2] [%] | inhibition [3] [%] | inhibition [4] [%] | inhibition [5] [%] | inhibition [6] [%] | inhibition [7] [%] | inhibition [8] [%] | inhibition [9] [%] | inhibition [10] [%] | inhibition [11] [%] | inhibition [12] [%] | inhibition [13] [%] | inhibition [14] [%] | inhibition [15] [%] | inhibition [16] [%] | inhibition [17] [%] | inhibition [18] [%] | inhibition [19] [%] | inhibition [20] [%]
1 | Cc1cc(Cl)cc2c1NC(=O)C2=NNc1ccc(S(N)(=O)=O)cc1 | 3.01 | 2.49 | 4.3 | 2.32 | 0.19 | 2.78 | 4.18 | -0.92 | 1.47 | 1.14 | 1.14 | 2.03 | 12.7 | -0.3 | 0.42 | -0.31 | 0.84 | 1.84 | 4.19 | –
2 | Oc1cccc(-c2nc(-c3ccccc3)[nH]c2-c2ccncc2)c1 | 17.9 | 13.7 | 51.2 | 2.68 | 5.15 | 1.16 | 2.18 | 2.79 | 0.88 | 1.78 | 1.61 | 9.17 | 5.42 | 1.43 | 2.51 | 0.73 | 9.09 | 30.8 | 70.9 | 4.95
3 | CCn1c(-c2nonc2N)nc2ccc(F)cc21 | 4.14 | 4.97 | 7.63 | 4.55 | 8.11 | 5.06 | 5.22 | 4.24 | 3.56 | 2.15 | 1.52 | 5.5 | 10.5 | 1.07 | 1.29 | -1.62 | -1.23 | 5.19 | 6.9 | 5.81
4 | CC(C)c1ccc2c(c1)NC(=O)/C2=N/Nc1ccc(S(N)(=O)=O)cc1 | 7.54 | 0.57 | 11 | -0.14 | 1.33 | 4 | 1.87 | -1.32 | -1.93 | 0.01 | 2.46 | -0.53 | 0.94 | -1.94 | -0.2 | -0.51 | 1.08 | 1.26 | 4.21 | 7.67
5 | CS(=O)(=O)Nc1cccc(-c2ccc3c(NC(=O)C4CC4)n[nH]c3c2)c1 | 3.25 | 3.53 | 3.03 | 1.3 | -1.63 | 2.96 | 4.14 | -0.36 | -1.26 | 0.53 | 1.71 | 0.09 | 0.48 | 0.43 | 1.32 | -0.13 | 2.96 | 1.1 | 7.91 | -1.41
6 | CN(C)C(=O)O[C@H]1CN[C@H](C#Cc2cc3ncnc(Nc4ccc(OCc5cccc(F)c5)c(Cl)c4)c3s2)C1 | 1.7 | 4.49 | 10.5 | 3.22 | 2.88 | 4.02 | 3.06 | 0.79 | 1.4 | 1.49 | 1.42 | 2.35 | 4.66 | 1.84 | 1.89 | -0.68 | 1.63 | 4.69 | 9.06 | 2.32
7 | NC(=O)c1sc(-n2cnc3ccccc32)cc1OCc1ccccc1Br | 6.19 | 4.21 | 7.03 | 1.53 | 3.04 | 3.07 | 5.25 | 1.82 | 3.4 | 1.35 | 2.17 | 4.07 | 3.98 | 1.97 | 2.84 | -2.53 | 0.23 | 0.79 | 13.6 | 5.61
